Results as given in article PMC5540273 (PLoS ONE, 2017).

Legend:
Details in all cases: concentration: 1 μM, replicates: in singlicate; n = 1
MARK3 = tested on: MARK3
MARK4 = tested on: MARK4
MAST1 = tested on: MAST1
MEK1 = tested on: T1, MEK1
T1 construct: gene MAP2K1

MEK2 = tested on: T2, MEK2
T2 construct: gene MAP2K2

MEK3 = tested on: T3, MEK3
T3 construct: gene MAP2K3

MEK4 = tested on: T4, MEK4
T4 construct: gene MAP2K4

MEK5 = tested on: T5, MEK5
T5 construct: gene MAP2K5

MEK6 = tested on: T6, MEK6
T6 construct: gene MAP2K6

MELK = tested on: MELK
MERTK = tested on: MERTK
MET = tested on: MET
MINK = tested on: T7, MINK
T7 construct: gene MINK1

MKK7 = tested on: MKK7
MKNK1 = tested on: MKNK1
MKNK2 = tested on: MKNK2
MLCK = tested on: T8, MLCK
T8 construct: gene MYLK3

MLK1 = tested on: T9, MLK1
T9 construct: gene MAP3K9

MLK2 = tested on: MLK2
MLK3 = tested on: MLK3
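Note: KINOMEscan kinase panel screen.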

Row | Compound | %Inh (MARK3) | %Inh (MARK4) | %Inh (MAST1) | %Inh (MEK1) | %Inh (MEK2) | %Inh (MEK3) | %Inh (MEK4) | %Inh (MEK5) | %Inh (MEK6) | %Inh (MELK) | %Inh (MERTK) | %Inh (MET) | %Inh (MINK) | %Inh (MKK7) | %Inh (MKNK1) | %Inh (MKNK2) | %Inh (MLCK) | %Inh (MLK1) | %Inh (MLK2) | %Inh (MLK3)
1 | CS(=O)(=O)CCNCc1nc(-c2ccc3ncnc(Nc4ccc(OCc5cccc(F)c5)c(Cl)c4)c3c2)cs1.Cl [GW583340] | 0% | 0% | 0% | 0% | 0% | 0% | 3% | 57% | 0% | 0% | 0% | 0% | 0% | 0% | 0% | 0% | 0% | 0% | 0% | 0%
2 | Nc1nccc2scc(-c3ccc4c(c3)CCN4C(=O)Cc3cc(F)ccc3F)c12 [GSK2587663] | 4% | 0% | 9% | 0% | 0% | 0% | 5% | 67% | 0% | 0% | 0% | 0% | 18% | 0% | 0% | 4% | 4% | 0% | 0% | 15%
3 | NC(=O)c1sc(-n2cnc3ccccc32)cc1OCc1ccccc1F [GSK1024306] | 0% | 1% | 11% | 0% | 0% | 0% | 20% | 69% | 0% | 23% | 32% | 20% | 1% | 0% | 10% | 0% | 0% | 9% | 0% | 7%
4 | Cc1cccc(-c2nc(Nc3ccc4[nH]nnc4c3)c3ccccc3n2)n1 [GW867587] | 18% | 3% | 17% | 7% | 16% | 5% | 0% | 19% | 0% | 0% | 19% | 0% | 0% | 0% | 8% | 0% | 0% | 0% | 0% | 0%
5 | c1ccc(-c2ccc3c(-c4ccnc(Nc5ccc6c(c5)OCCO6)n4)cnn3n2)cc1 [GW818941] | 0% | 9% | 8% | 17% | 3% | 0% | 9% | 5% | 0% | 0% | 58% | 100% | 0% | 21% | 0% | 2% | 4% | 12% | 39% | 28%
6 | Cl.c1ccc(Cn2ncc3cc(Nc4ncnc5ccccc45)ccc32)cc1 [GW273749] | 0% | 0% | 0% | 0% | 7% | 0% | 0% | 99.7% | 6% | 0% | 9% | 0% | 0% | 0% | 6% | 30% | 0% | 0% | 0% | 0%
7 | Cl.Cl.c1ccc(-c2cc3ccncc3cc2OC2CCNCC2)cc1 [GSK1122999] | 0% | 5% | 0% | 0% | 5% | 0% | 23% | 16% | 0% | 17% | 46% | 0% | 6% | 0% | 29% | 4% | 10% | 0% | 0% | 23%
8 | COc1cc2ncnc(Nc3ccc(OCc4ccccc4Br)c(Cl)c3)c2cc1OC.Cl [GI261590] | 1% | 11% | 0% | 19% | 13% | 0% | 0% | 98.9% | 0% | 0% | 7% | 0% | 0% | 0% | 0% | 11% | 0% | 0% | 11% | 9%
9 | Cc1ccc(O)cc1Nc1cc(C(F)(F)F)nc2ccc(-c3ccncc3)cc12 [GW630823] | 0% | 4% | 0% | 0% | 5% | 0% | 0% | 0% | 0% | 0% | 21% | 6% | 0% | 0% | 0% | 0% | 12% | 4% | 2% | 0%
10 | COc1ccc(Nc2nccc(N3CCC(NC(=O)Nc4ccc5c(c4)OCO5)C3)n2)cc1 (stereo not drawn) [GSK1379745] | 13% | 9% | 0% | 0% | 0% | 0% | 25% | 32% | 0% | 0% | 34% | 20% | 3% | 24% | 21% | 6% | 31% | 6% | 19% | 38%
11 | Cn1ccc2ncnc(Oc3ccc(NC(=O)Nc4cccnc4)c(Cl)c3)c21 | 0% | 4% | 0% | 0% | 0% | 0% | 0% | 5% | 0% | 10% | 6% | 15% | 0% | 0% | 10% | 0% | 0% | 14% | 2% | 0%
12 | CNc1nccc(-c2c(-c3ccc(F)cc3)ncn2CCCN2CCOCC2)n1 [SB-222516] | 0% | 35% | 20% | 0% | 12% | 15% | 23% | 46% | 0% | 24% | 19% | 3% | 15% | 0% | 3% | 0% | 1% | 33% | 10% | 0%
13 | O=C(CCO)NCCn1ccc2ncnc(Nc3ccc(Oc4cccc(C(F)(F)F)c4)c(Cl)c3)c21 | 0% | 0% | 0% | 0% | 34% | 0% | 0% | 99.4% | 0% | 0% | 0% | 0% | 0% | 0% | 0% | 12% | 0% | 0% | 0% | 0%
14 | Fc1cccc(COc2ccc(Nc3ncnc4cc[nH]c34)cc2Cl)c1 | 9% | 0% | 65% | 12% | 21% | 18% | 20% | 47% | 0% | 6% | 0% | 8% | 34% | 0% | 19% | 10% | 0% | 9% | 0% | 32%
15 | CCC(CC)(CC)n1cnc2c(N)ncnc21 [SKF-97620] | 34% | 37% | 32% | 10% | 21% | 36% | 43% | 45% | 14% | 0% | 40% | 0% | 15% | 0% | 0% | 10% | 0% | 0% | 3% | 1%
16 | CC(=O)Nc1n[nH]c2ncc(-c3ccccc3)cc12 [SB-548492] | 0% | 8% | 42% | 23% | 35% | 19% | 21% | 87% | 0% | 21% | 37% | 4% | 30% | 2% | 0% | 62% | 0% | 8% | 6% | 3%
17 | Fc1cccc(COc2ccc(Nc3ncnc4sc(-c5ccc[nH]5)cc34)cc2Cl)c1 [GW707818] | 13% | 14% | 1% | 0% | 0% | 0% | 2% | 27% | 0% | 13% | 10% | 0% | 16% | 8% | 12% | 2% | 0% | 7% | 0% | 2%
18 | Fc1ccc(Nc2nccc(-c3c(-c4ccc(Cl)cc4)nn4ncccc34)n2)cc1F [GW829058] | 34% | 25% | 26% | 29% | 42% | 27% | 30% | 14% | 13% | 0% | 0% | 3% | 14% | 23% | 0% | 2% | 9% | 2% | 12% | 4%
19 | COc1ccc(NC(=O)Nc2ccc(C)c(-c3ccc(C(=O)Nc4ccncc4)cc3)c2)cc1 [GSK1398475] | 0% | 0% | 0% | 0% | 0% | 0% | 18% | 0% | 0% | 6% | 31% | 0% | 5% | 0% | 6% | 0% | 0% | 0% | 0% | 0%
20 | Oc1ccc2ncnc(Nc3ccc(OCc4ccccc4)cc3)c2c1 [GI262866] | 22% | 0% | 0% | 18% | 2% | 0% | 11% | 99.1% | 0% | 0% | 34% | 5% | 0% | 0% | 0% | 15% | 0% | 0% | 24% | 0%
21 | Clc1cccc(-c2nc(Nc3ccncc3)c3ccccc3n2)c1 [GW873004] | 32% | 23% | 53% | 10% | 21% | 0% | 0% | 14% | 0% | 31% | 7% | 33% | 16% | 0% | 18% | 0% | 0% | 2% | 16% | 0%
